From PubChem BioAssay AID1159580 (chemical genetic matrix, 2015)
In all, about 5,500 compounds went through this assay and about 2,000 (36%) were called active. About 18% were inconclusive and are not listed. No stated cut-off is given here; in the data, active means normalized growth mostly below about 0.91 (no sharp cut-off); inconclusive means no clear call, values can overlap the other calls; inactive means mostly above about 0.92. Some of the results follow.

Assay: chemical genetic growth profiling, strain panel (AID 1159580);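 further: tested at 20 µM; growth read once vehicle control cultures reached saturation at 30 °C; 1 = growth at the plate median or of vehicle wells; lower values mean less growth of the strain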
Conditions: growth OD

Measured: normalized growth

Cn1nnnc1SCC1=C(C(=O)O)N2C(=O)C(NC(=O)C(OC=O)c3ccccc3)C2SC1 (stereo unspecified)
inactive: S. cerevisiae deletion strains, locus YJR075W, strain HOC1, active compounds read low 1.01 | S. cerevisiae deletion strains, locus YKL009W, strain mrt4, active compounds read low 1.02 | S. cerevisiae deletion strains, locus YKL068W, active compounds read low 1.01 | S. cerevisiae deletion strains, locus YKL085W, strain MDH1 (second series), active compounds read low 1 | S. cerevisiae deletion strains, locus YKL085W, strain MDH1, active compounds read low 1 | S. cerevisiae deletion strains, locus YKL160W, strain elf1, active compounds read low 1.01 | S. cerevisiae deletion strains, locus YKL190W, strain CNB1, active compounds read low 1 | S. cerevisiae deletion strains, locus YKR001C, strain vps1, active compounds read low 1.02 | S. cerevisiae deletion strains, locus YKR026C, strain gcn3, active compounds read low 0.989 | S. cerevisiae deletion strains, locus YKR091W, strain srl3, active compounds read low 0.995 | S. cerevisiae deletion strains, locus YLL001W, strain dnm1, active compounds read low 1 | S. cerevisiae deletion strains, locus YLL026W, active compounds read low 0.997 | S. cerevisiae deletion strains, locus YLL041C, strain sdh2, active compounds read low 1 | S. cerevisiae deletion strains, locus YLR027C, strain aat2, active compounds read low 0.992 | S. cerevisiae deletion strains, locus YLR039C, strain RIC1, active compounds read low 1 | S. cerevisiae deletion strains, locus YLR058C, strain SHM2, active compounds read low 1 | S. cerevisiae deletion strains, locus YLR102C, strain apc9, active compounds read low 1.02 | S. cerevisiae deletion strains, locus YLR113W, strain HOG1, active compounds read low 0.941 | S. cerevisiae deletion strains, locus YLR221C, strain rsa3, active compounds read low 0.987 | S. cerevisiae deletion strains, locus YLR258W, strain gsy2, active compounds read low 0.998 | S. cerevisiae deletion strains, locus YLR262C, strain YPT6 (second series), active compounds read low 1.02 | S. cerevisiae deletion strains, locus YLR262C, strain YPT6, active compounds read low 1.04 | S. cerevisiae deletion strains, locus YLR268W, strain sec22, active compounds read low 1.01 | S. cerevisiae deletion strains, locus YLR320W, strain mms22, active compounds read low 0.993 | S. cerevisiae deletion strains, locus YLR330W, strain CHS5, active compounds read low 1 | S. cerevisiae deletion strains, locus YLR342W, strain FKS1 (second series), active compounds read low 0.999 | S. cerevisiae deletion strains, locus YLR342W, strain FKS1, active compounds read low 0.992 | S. cerevisiae deletion strains, locus YLR357W, strain rsc2, active compounds read low 0.94 | S. cerevisiae deletion strains, locus YLR370C, strain arc18, active compounds read low 0.989 | S. cerevisiae deletion strains, locus YLR371W, strain rom2, active compounds read low 1.02 | S. cerevisiae deletion strains, locus YLR384C, strain iki3, active compounds read low 0.991 | S. cerevisiae deletion strains, locus YLR418C, strain cdc73, active compounds read low 1.04 | S. cerevisiae deletion strains, locus YML016C, strain PPZ1, active compounds read low 1.01 | S. cerevisiae deletion strains, locus YML032C, strain rad52, active compounds read low 1.04 | S. cerevisiae deletion strains, locus YML120C, strain ndi1, active compounds read low 1.02 | S. cerevisiae deletion strains, locus YML124C, strain tub3, active compounds read low 1.02 | S. cerevisiae deletion strains, locus YMR058W, strain fet3, active compounds read low 0.998 | S. cerevisiae deletion strains, locus YMR078C, strain ctf18, active compounds read low 1.02 | S. cerevisiae deletion strains, locus YMR125W, strain sto1, active compounds read low 0.989 | S. cerevisiae deletion strains, locus YMR129W, active compounds read low 1 | S. cerevisiae deletion strains, locus YMR205C, strain PFK2, active compounds read low 1.02 | S. cerevisiae deletion strains, locus YMR223W, strain ubp8, active compounds read low 1.02 | S. cerevisiae deletion strains, locus YMR231W, strain pep5, active compounds read low 0.998 | S. cerevisiae deletion strains, locus YMR263W, strain SAP30, active compounds read low 0.999 | S. cerevisiae deletion strains, locus YMR307W, strain GAS1, active compounds read low 1.07 | S. cerevisiae deletion strains, locus YNL067W, strain RPL9B, active compounds read low 1 | S. cerevisiae deletion strains, locus YNL071W, strain lat1, active compounds read low 1 | S. cerevisiae deletion strains, locus YNL128W, strain TEP1, active compounds read low 1.02 | S. cerevisiae deletion strains, locus YNL153C, strain GIM3, active compounds read low 0.997 | S. cerevisiae deletion strains, locus YNL183C, strain NPR1, active compounds read low 0.934 | S. cerevisiae deletion strains, locus YNL209W, strain ssb2, active compounds read low 1 | S. cerevisiae deletion strains, locus YNL233W, strain BNI4, active compounds read low 0.993 | S. cerevisiae deletion strains, locus YNL248C, strain rpa49, active compounds read low 0.986 | S. cerevisiae deletion strains, locus YNL250W, strain rad50, active compounds read low 1.02 | S. cerevisiae deletion strains, locus YNL271C, strain bni1, active compounds read low 1.04 | S. cerevisiae deletion strains, locus YNL298W, strain CLA4, active compounds read low 1.05 | S. cerevisiae deletion strains, locus YNL307C, strain MCK1, active compounds read low 1.03 | S. cerevisiae deletion strains, locus YNL322C, strain KRE1 (second series), active compounds read low 1 | S. cerevisiae deletion strains, locus YNR049C, strain mso1, active compounds read low 0.988 | S. cerevisiae deletion strains, locus YNR052C, strain pop2, active compounds read low 1.03 | S. cerevisiae deletion strains, locus YOL006C, strain TOP1, active compounds read low 1.02 | S. cerevisiae deletion strains, locus YOL012C, strain htz1 0.769 | S. cerevisiae deletion strains, locus YOL147C, strain pex11, active compounds read low 1.02 | S. cerevisiae deletion strains, locus YOR001W, strain rrp6, active compounds read low 0.973 | S. cerevisiae deletion strains, locus YOR061W, strain CKA2, active compounds read low 1.01 | S. cerevisiae deletion strains, locus YOR069W, strain VPS5, active compounds read low 0.993 | S. cerevisiae deletion strains, locus YOR070C, strain gyp1, active compounds read low 0.985 | S. cerevisiae deletion strains, locus YOR080W, strain dia2, active compounds read low 1 | S. cerevisiae deletion strains, locus YOR083W, strain WHI5, active compounds read low 1.01 | S. cerevisiae deletion strains, locus YOR106W, strain vam3, active compounds read low 1.02 | S. cerevisiae deletion strains, locus YOR136W, strain idh2, active compounds read low 1.03 | S. cerevisiae deletion strains, locus YOR144C, strain elg1, active compounds read low 1.01 | S. cerevisiae deletion strains, locus YOR184W, strain ser1, active compounds read low 1.02 | S. cerevisiae deletion strains, locus YOR231W, strain MKK1, active compounds read low 0.983 | S. cerevisiae deletion strains, locus YOR265W, strain rbl2, active compounds read low 1.01 | S. cerevisiae deletion strains, locus YOR270C, strain vph1, active compounds read low 1.01 | S. cerevisiae deletion strains, locus YOR290C, strain snf2, active compounds read low 1.01 | S. cerevisiae deletion strains, locus YOR316C, strain cot1, active compounds read low 1.02 | S. cerevisiae deletion strains, locus YPL051W, strain arl3, active compounds read low 0.983 | S. cerevisiae deletion strains, locus YPL055C, strain LGE1, active compounds read low 1.02 | S. cerevisiae deletion strains, locus YPL078C, strain atp4, active compounds read low 1.01 | S. cerevisiae deletion strains, locus YPL106C, strain sse1, active compounds read low 1.01 | S. cerevisiae deletion strains, locus YPL240C, strain hsp82, active compounds read low 0.995 | S. cerevisiae deletion strains, locus YPL241C, strain CIN2, active compounds read low 1 | S. cerevisiae deletion strains, locus YPL256C, strain CLN2, active compounds read low 0.999 | S. cerevisiae deletion strains, locus YPR119W, strain clb2, active compounds read low 1.02 | S. cerevisiae deletion strains, locus YPR141C, strain kar3, active compounds read low 1.01 | S. cerevisiae deletion strains, locus YPR163C, strain tif3, active compounds read low 1.04 | S. cerevisiae deletion strains, locus YPR167C, strain met16, active compounds read low 1.02 | S. cerevisiae deletion strains, strain wtn01, active compounds read low 1.01 | S. cerevisiae strains, strain wild type, active compounds read low 1
